In PubChem BioAssay (NCI):
The panel holds about 83,000 compounds, 20% with a hit somewhere; the sample as a whole holds those more often.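 In brief: 96-well plates, 48 h treatment, single concentration, percent growth endpoint.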 Values without a mark were called inactive. The source made the active and inactive calls. The calls were made as follows: active = growth percent below 10; inactive = the rest.

How the values were obtained:
Test in all cases: NCI-60 one-dose screen, 48 h (100 = growth as untreated, 0 = no growth, -100 = all killed)
Conditions in all cases: 10 µM unless noted
[1] = test system: HCT-15 colon
[2] = test system: HT29 colon
[3] = test system: SNB-75 CNS
[4] = test system: SNB-19 CNS
[5] = test system: U251 CNS
[6] = test system: PC-3 prostate
[7] = test system: SK-MEL-5 melanoma
[8] = test system: UACC-62 melanoma
[9] = test system: LOX IMVI melanoma
[10] = test system: SK-MEL-28 melanoma
[11] = test system: SK-MEL-2 melanoma
[12] = test system: EKVX NSCLC
[13] = test system: SN12C renal
[14] = test system: UO-31 renal
[15] = test system: TK-10 renal
[16] = test system: ACHN renal
[17] = test system: A498 renal
[18] = test system: CCRF-CEM leukemia
[19] = test system: MOLT-4 leukemia

SMILES | growth [1] | growth [2] | growth [3] | growth [4] | growth [5] | growth [6] | growth [7] | growth [8] | growth [9] | growth [10] | growth [11] | growth [12] | growth [13] | growth [14] | growth [15] | growth [16] | growth [17] | growth [18] | growth [19]
COc1ccc(SC2c3ccc(O)cc3Oc3nc(N)c(C#N)c(N)c32)cc1 (centres undefined) | 85% | 101% | 84.7% | 78.6% | 60.9% | 56.1% | 55.7% | 105% | 33.7% | 106% | 98.1% | 79% | 54.3% | 71.1% | 73% | 97.7% | 84.7% | 31.8% | –
C=C1C(=O)O[C@H]2[C@H]1CC/C(COC(=O)c1cccc3ccccc13)=C\CC[C@@]1(C)O[C@@H]21 | -46.9% (active) | -84.2% (active) | 29% | 10.5% | -83.7% (active) | -70.9% (active) | -89% (active) | -76.9% (active) | -92.2% (active) | -56.7% (active) | -65.6% (active) | -81.9% (active) | -55.3% (active) | -100% (active) | -73.1% (active) | -100% (active) | 82.2% | -19% (active) | -15.1% (active)
Cc1cccc(NCS(=O)(=O)O)c1 | 101% | 101% | 106% | 101% | 87.8% | 93% | 99.7% | 113% | 95.2% | 113% | 109% | 98.7% | 112% | 93% | 98.5% | 107% | 111% | 102% | 102%
CCc1c2cc(Cl)ccc2n2cc(Cc3ccccc3)[nH]c(=O)c12 | 98.9% | 110% | 96.9% | 104% | 99.5% | 97.4% | 104% | 98.2% | 98.2% | 107% | 97.5% | 101% | 101% | 82.3% | 120% | 93.3% | 102% | 93.9% | –
CCOC(=O)C1CN(Cc2ccccc2)C(=O)C1=O (centres undefined) | 86.2% | 115% | 76.1% | 101% | 111% | 91.8% | 106% | 103% | 104% | 101% | 114% | 110% | 108% | 64.3% | 113% | 104% | 91.6% | 22.9% | –
CN(C)c1ccc2cc(-c3nc4ccccc4s3)c(N)nc2c1 | 41% | 23.9% | 63.9% | 60.7% | 33.2% | 20.2% | 58.7% | 95.5% | 85.3% | 98.3% | 51.5% | 67.7% | 48.5% | 51.8% | 111% | 102% | 38.2% | 6.43% (active) | 22.4%
CC1(C)N=C(N)N=C(N)N1c1ccc(OCC(=O)Nc2ccccc2)c(Cl)c1 | 96.7% | 17.6% | 82.3% | 49.4% | 41% | 14.8% | 26.6% | 18.2% | 22.4% | 76.3% | 47.5% | 48.9% | 30.5% | 104% | 57.6% | 103% | 94.8% | 28.8% | 32%
CCCCn1c(-c2cccc(OC)c2)nc2cc(OC)c(OC)cc2c1=O | 103% | 110% | 96.1% | 89.7% | 96.3% | 108% | 97.1% | 83.6% | 89.2% | 109% | 101% | 70.8% | 98.1% | 80.6% | 215% | 97.8% | 110% | -22.6% (active) | 69.8%
